Experimental findings from PubChem BioAssay AID1006 (Sanford-Burnham Center for Chemical Genomics, 2008) are described below.

“And” between values parts separate entries of the source, which are not always exact repeats. Equal entries are not always repeated. Hit rate of the full screen: of about 200,000 compounds, about 3,000 (1.5%) were called active. This excerpt belongs to a sample that is enriched for actives. Unmarked numbers belong to inactive results.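 The calls were made as follows: active = inhibition above about 50% when tested at 10 µM (limit read from the data); inactive = the rest.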

Luciferin 4-monooxygenase (Photinus pyralis), sequence (P08659 whole entry, looked up): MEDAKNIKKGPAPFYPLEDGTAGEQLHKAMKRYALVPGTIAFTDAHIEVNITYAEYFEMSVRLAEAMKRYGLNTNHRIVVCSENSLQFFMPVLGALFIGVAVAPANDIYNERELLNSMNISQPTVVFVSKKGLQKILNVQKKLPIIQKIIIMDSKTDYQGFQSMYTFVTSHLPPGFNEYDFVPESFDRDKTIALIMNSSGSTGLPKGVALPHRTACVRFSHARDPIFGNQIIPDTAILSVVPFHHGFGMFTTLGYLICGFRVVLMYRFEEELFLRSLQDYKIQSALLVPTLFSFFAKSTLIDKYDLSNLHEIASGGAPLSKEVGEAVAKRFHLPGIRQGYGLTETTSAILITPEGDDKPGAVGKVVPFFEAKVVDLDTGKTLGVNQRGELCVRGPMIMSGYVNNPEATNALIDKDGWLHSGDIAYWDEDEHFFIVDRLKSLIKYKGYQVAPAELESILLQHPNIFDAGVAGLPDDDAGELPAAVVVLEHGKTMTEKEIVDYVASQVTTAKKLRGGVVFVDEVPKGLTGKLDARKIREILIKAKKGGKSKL

This test addresses Luciferin 4-monooxygenase (Photinus pyralis) (UniProt P08659). The test can be described thus: inhibition of purified FLuc reporter enzyme – biochemical, luminescence, ATPLite, artefact control for luciferase-based inhibitor screens, primary screen (AID 1006). The settings on record: ATPLite firefly luciferase biochemical luminescence, 10 min; at 10 µM; active compounds read high.
What is called inhibition is the relative decrease from the control value, in per cent. As to `CCN(CC)C(=O)c1ccc(O)c(OC)c1`, the inhibition was -4%.

Turning to `COc1ccc(OC)c(/C=C/C(=O)OCC(=O)Nc2ccc3c(c2)OCCO3)c1`, the inhibition was 0.6%. On to `Cc1ccn(-c2cccc(-n3ccc(C)n3)n2)n1`, for which the inhibition is 61.1% (active). For `O=C(CSc1ccccc1)Nc1ccc(C(=O)Nc2cccc(O)c2)cc1`, the inhibition is 1.9%. As for `O=C(CSC(=S)N1CCOCC1)c1ccccc1`, the figure is 72.6% (active); as for `COCC1CCCN(Cc2nc(-c3ccc4c(c3)OCO4)no2)C1` (stereo not drawn), 0.8%. As for `COc1ccc(OCC(=O)NNC(=O)c2cccc(C)c2)cc1`, the figure is -0.5%; as for `Cn1c(-c2ccccc2)c[n+]2c1CCCCC2`, -4.6%; as for `O=C(O)CCCCc1nc2ccccc2s1`, 6.8%. Take `CCC(=O)Oc1cccc(C(=O)Nc2ccc(-c3nnc(-c4ccco4)o3)cc2)c1`: the inhibition is -4.9%. The same measure for `Cc1ccsc1C(=O)OCC(=O)c1cc(C)n(CC2CCCO2)c1C` (stereo not drawn): 90.3% (active).

On to `COc1ccc(/C=N/NC(=O)c2ccccc2)cc1OS(=O)(=O)c1ccccc1`, for which the inhibition is -2.1%. In the case of `O=C(CCN1CCN(C/C=C/c2ccccc2)CC1)Nc1cccc(F)c1`, the inhibition was -5.5%. On to `O=C(CCN1C(=O)C2C3C=CC(C3)C2C1=O)Oc1ccc2ccccc2c1` (stereo not drawn), for which the inhibition is -3.9%. As to `CCc1cc2c(=O)c(-c3ccc(F)cc3)c(C(F)(F)F)oc2cc1OCC(=O)O`, the inhibition is -5.2%. The same measure for `O=C(Nc1ccc(Cl)cn1)c1ccc2c(c1)OCCO2`: 82.7% (active); for `CCCCOc1ccc(-c2nnc(-c3ccco3)o2)cc1`: 25.4%.

With `COc1ccc(/C=C/C(=O)Nc2ccc3c(c2)OCCO3)cc1OC`, the inhibition was 10.1%. Consider `CCOC(=O)C1=C(CC)Nc2ccccc2N=C1N`, for which the inhibition is -6.8%. As to `O=C(C1=C[C@H](c2coc3ccccc3c2=O)C[C@H](OCc2ccc(CO)cc2)O1)N1CCN(Cc2ccccc2)CC1`, the inhibition was -6.2%. Take `CC(C)c1ccc(-c2nn[nH]n2)cc1`: the inhibition is 56.6% (active). In the case of `COC(=O)NNC(=O)C1CCC(C)CC1` (stereo not drawn), the inhibition was -4.8%. `O=C1CCCc2c1nc(-c1cccc(Cl)c1)n2O`: the inhibition was -1.6%. As for `Cc1cccc(C(=O)NNC(=O)c2cccc([N+](=O)[O-])c2)c1`, the figure is -0.8%.

Regarding `COc1ccc(-c2cn3cccnc3n2)cc1`, the inhibition is 59.3% (active). With `FC(F)(F)c1nc2ccccc2nc1N/N=C/c1ccc(Cl)cc1`, the inhibition is 8.5%. Consider `Cc1nn2cc(-c3ccc(Cl)cc3)cnc2c1Br`, for which the inhibition is 7.5%.

Turning to `CCCCn1c(=O)c(C(C)=O)c(O)c2ccccc21`, the inhibition is -1.3%. On to `Brc1ccc(-c2csc(N/N=C/c3ccc4c(c3)OCO4)n2)cc1`, for which the inhibition was -0.1%. Take `O=C(NC1CCCC1)c1ccc(Br)s1`: the inhibition is 3.5%. Turning to `CCCCN(C)CCNC(=O)CSCc1ccc(C)cc1`, the inhibition was -9.7%. For `Cc1cc(C(=O)COC(=O)CCCN2C(=O)c3ccccc3C2=O)c(C)n1C`, the inhibition is 8.4%.

On to `CCOC(=O)c1c(C)[nH]c2c1-c1ccccc1C(=O)C2=O`, for which the inhibition was -5.3%. As for `CSCC[C@H](NC(=O)OC(C)(C)C)C(=O)N/N=C/c1cc2ccc(C)cc2nc1Cl`, the figure is -6.9%; as for `O=c1oc(/C=C/c2ccccc2)nc2ccccc12`, 80.5% (active).

Turning to `O=C(CSc1ccc2nnc(-c3ccccc3)n2n1)N1CCCc2ccccc21`, the inhibition is 4.5%.

With `COc1ccc(OCc2cccc(C(=O)N3CCCC3)c2)cc1`, the inhibition was 52.1% (active). As for `C/C(=N\Nc1ncc(Cl)cc1Cl)c1ccc(S(=O)(=O)NCc2ccco2)cc1`, the figure is 2%.

As for `CC(C)N1C(=O)N(c2ccccc2)C(C)(O)CC1(C)C` (stereo not drawn), the inhibition is -5.4%. Consider `COc1ccc(NS(=O)(=O)c2cc(NC(=O)/C=C/c3cc(OC)c(OC)c(OC)c3)ccc2N2CCCCC2)cc1`, for which the inhibition was -5%. Turning to `CCOc1ccc2nc(Nc3nc4ccc(NC(C)=O)cc4s3)sc2c1`, the inhibition is 8.7%. As to `CCNC(=O)CC1C(=O)N(c2ccc(F)cc2)C(=O)N1CCc1sccc1C` (stereo not drawn), the inhibition is -3.3%.

`Cc1onc(C(=O)NCc2ccc(F)cc2)c1[N+](=O)[O-]`: the inhibition was 8%. As to `Cc1ccc(OCCCC(=O)NC(C)c2ccccc2)c(C)c1` (stereo not drawn), the inhibition was -1%. For `Cc1ccc(C)c(N2C(=O)CS/C2=N\NC(=O)c2ccccc2Cl)c1`, the inhibition was -0.5%. As to `COc1cc(C(=S)NC2CCCCC2)ccc1O`, the inhibition is -2.8%. Turning to `CCC(=O)N1CCC(C(N)=O)(N2CCCCC2)CC1`, the inhibition is -4.7%. For the molecule `CCOc1ccc2nc(C(=O)N3CCCC(C)C3)sc2c1` (stereo not drawn), the inhibition is 56% (active). The same measure for `CCCN(CC(=O)Nc1ccc(OC)c(OC)c1)CC(=O)Nc1ccc(F)c(F)c1F`: 8.5%; for `COc1ccc(-n2c(=S)[nH]c3sc4c(c3c2=O)CCc2ccccc2-4)cc1`: 4.5%; for `CN(c1ccc2nc3ccccc3c(=O)n2n1)C1CCCCC1`: 96.2% (active). Take `CCN1C(=O)/C(=C2\SC(N3CCCCC3)=NC2=O)c2ccccc21`: the inhibition is 50.9% (active). In the case of `COc1cccc(CNC(=O)c2n[nH]c3ccccc23)c1`, the inhibition is 51.1% (active).

As to `COc1cc(COCC(O)CN2CCN(Cc3ccc4c(c3)OCO4)CC2)cc(OC)c1OC` (stereo not drawn), the inhibition was -5%. Regarding `Cc1cc(Cl)ccc1NC(=S)N1CCC(C(N)=O)(N2CCCCC2)CC1`, the inhibition was -2.1%. Take `Cc1ccc(N2C(=O)C(CC(=O)Nc3cccc(F)c3)N(CCc3ccncc3)C2=O)cc1` (stereo not drawn): the inhibition is -0.5%. The same measure for `CC(C)(c1ccccc1)c1ccc(OCCN)cc1`: -11.4%; for `O=C(NCC1CCCO1)C1CCN(C2CCN(C(=O)C3CCCCC3)CC2)CC1` (stereo not drawn): -6.8%. As to `O=C(Nc1ccn(Cc2ccc(F)cc2)n1)c1ccncc1`, the inhibition was 0.9%. With `Cc1ccc(OC(=O)c2cc3ccccc3o2)cc1`, the inhibition is 73.3% (active).

With `CC1=NN(C(=O)c2ccc(Br)cc2)C(O)(c2ccccc2)C1` (stereo not drawn), the inhibition was -3.1%.

As to `CCCN(CC1COc2ccccc2O1)C(=S)Nc1ccc(C)cc1` (stereo not drawn), the inhibition was -6.7%. As for `N/C(=N\OC(=O)c1ccc([N+](=O)[O-])cc1)c1ccccn1`, the figure is 91.5% (active); as for `COc1ccc(C2=NOC3(CC(=O)N(c4ccc(C)cc4)C3=O)C2)cc1` (stereo not drawn), -1.7%; as for `O=C(c1cncc(Br)c1)N1CCN(c2ccc([N+](=O)[O-])cc2)CC1`, -0.9%. Take `O=C(N/N=C/c1ccc(OCC2COCCO2)cc1)c1ccc(Br)cc1` (stereo not drawn): the inhibition was 2.2%. In the case of `Cn1cc(CCC(=O)N2CCCC(C(=O)c3ccc(C(C)(C)C)cc3)C2)cn1` (stereo not drawn), the inhibition was 1.3%.

On to `c1ccc(-c2cn3cccnc3n2)cc1`, for which the inhibition is 2.6%. Take `Cc1cc(F)ccc1S(=O)(=O)N1CCCOC1CNC(=O)C(=O)NCCC1=CCCCC1` (stereo not drawn): the inhibition is -3.9%.

As for `COc1ccccc1N=Cc1c(O)c2ccccc2oc1=O`, the inhibition was 95.4% (active). As for `CCOC(=O)CSc1nnc(-c2ccc([N+](=O)[O-])cc2)o1`, the figure is 3%; as for `COc1cccc(/C=N/NC(=O)c2[nH]nc3c2CCc2ccccc2-3)c1O`, 28.9%. In the case of `Cc1cc(C(=O)COC(=O)C2CC2)c(C)n1-c1ccc(F)cc1`, the inhibition was 95% (active).

With `CCCC(=O)Nc1ccc(C(=O)N/N=C/c2ccc[nH]2)cc1`, the inhibition was -1.8%.

Take `COc1cc(C(=S)N2CCOCC2)ccc1O`: the inhibition was -1%. Take `C=CCn1c(P(C)(=O)O)nc2ccccc21`: the inhibition is -7.9% and -5.5%.

As for `Cc1noc(C)c1COc1ccc2ccc(=O)oc2c1`, the inhibition was -2.2%. As to `COc1ccc(/C=C2\CCc3ccccc3C2=O)c(OC)c1OC`, the inhibition was 1.1%. Turning to `O=c1c2c(nc3nc[nH]n13)CCC2`, the inhibition was -4.1%. With `Cc1ccc(NC(=O)c2cccs2)cc1S(=O)(=O)N(C)C`, the inhibition is 15.2%.

Regarding `COC(=O)C1=C(C)N(C)C(=O)NC1c1ccc([N+](=O)[O-])o1` (stereo not drawn), the inhibition is -8%. As for `COc1cccc(/C=N\NC(=O)C2=NNC(=O)C2C)c1O` (stereo not drawn), the figure is 83.5% (active). For `COc1cc(/C=N/NC(=O)CCc2n[nH]c(=O)[nH]c2=O)ccc1O`, the inhibition is -6.6%. Take `CCOc1ccc(C(=O)Nc2ccncc2)cc1`: the inhibition was 11.8%. Regarding `CCCN(CCC)CCCNC(=O)CNC(=O)c1nn(-c2ccc(OC)cc2)c(=O)c2ccccc12`, the inhibition was -0.3%.

As for `Cn1c(-c2ccco2)nc2cc3ccccc3cc21`, the inhibition is 95.7% (active). `Cc1cc(C(=O)N/N=C\C(Br)=C\c2ccccc2)c(C)o1`: the inhibition is 22.6%. `CC1(C)C2CC=C(/C=N/NC(=O)C3CC3)C1C2` (stereo not drawn): the inhibition was -0.4%. With `CC/C(Cc1ccccc1)=N/NC(=O)CCn1nnc2ccccc21`, the inhibition was -3.6%. As to `Nc1ncc(-c2cc3ccccc3oc2=O)s1`, the inhibition is 32.1%.

Regarding `CCOc1ccc2nc(N3CCCN(C(=O)Nc4ccccc4C)CC3)c(C#N)cc2c1`, the inhibition was -2%. `Cc1cccc2c(=O)n3c(nc12)CCCCC3`: the inhibition is -5.2%. As for `Cc1c(C(=O)Nc2ccccc2)sc2nc3n(c(=O)c12)CCCCC3`, the inhibition is -3.9%. In the case of `CCn1c(=S)[nH]c2sc3c(c2c1=O)CCCCC3`, the inhibition was -1.8%. As to `Cc1nc2ccc(NC(=O)C(F)(F)F)cc2o1`, the inhibition was -2.2%. The same measure for `Cc1cc(/C=C2/C(=N)N3C(=NC2=O)SN=C3S(C)(=O)=O)c(C)n1-c1ccccc1`: 89.9% (active). In the case of `O=C(NCCOc1ccccc1)c1ccccc1`, the inhibition is 14.7%. As to `COc1ccc(OC)c(-n2c(=S)[nH]c3cc(C(=O)N4CCCCC4)ccc3c2=O)c1`, the inhibition was -6.8%.
